The values that follow come from ChEMBL document CHEMBL3988442, “University of Dundee, Small-Polar-MMV Screening Library” (2021).

Holding throughout (parameters): scale not given: direction of the effect not stated beside the values
In assay [1] the target is Protein translocase subunit SecA (Escherichia coli (strain K12)) (UniProt P10408). The assay can be described thus: Assay to Identify E. coli SecA ATPase Inhibitors. Type of assay: functional. The note with it: 30 µM.
The target of assay [2] is T1, Ubiquitin-activating enzyme e1, putative (Leishmania donovani (strain BPK282A1)) (UniProt E9BSI1).
T1 sequence (whole entry): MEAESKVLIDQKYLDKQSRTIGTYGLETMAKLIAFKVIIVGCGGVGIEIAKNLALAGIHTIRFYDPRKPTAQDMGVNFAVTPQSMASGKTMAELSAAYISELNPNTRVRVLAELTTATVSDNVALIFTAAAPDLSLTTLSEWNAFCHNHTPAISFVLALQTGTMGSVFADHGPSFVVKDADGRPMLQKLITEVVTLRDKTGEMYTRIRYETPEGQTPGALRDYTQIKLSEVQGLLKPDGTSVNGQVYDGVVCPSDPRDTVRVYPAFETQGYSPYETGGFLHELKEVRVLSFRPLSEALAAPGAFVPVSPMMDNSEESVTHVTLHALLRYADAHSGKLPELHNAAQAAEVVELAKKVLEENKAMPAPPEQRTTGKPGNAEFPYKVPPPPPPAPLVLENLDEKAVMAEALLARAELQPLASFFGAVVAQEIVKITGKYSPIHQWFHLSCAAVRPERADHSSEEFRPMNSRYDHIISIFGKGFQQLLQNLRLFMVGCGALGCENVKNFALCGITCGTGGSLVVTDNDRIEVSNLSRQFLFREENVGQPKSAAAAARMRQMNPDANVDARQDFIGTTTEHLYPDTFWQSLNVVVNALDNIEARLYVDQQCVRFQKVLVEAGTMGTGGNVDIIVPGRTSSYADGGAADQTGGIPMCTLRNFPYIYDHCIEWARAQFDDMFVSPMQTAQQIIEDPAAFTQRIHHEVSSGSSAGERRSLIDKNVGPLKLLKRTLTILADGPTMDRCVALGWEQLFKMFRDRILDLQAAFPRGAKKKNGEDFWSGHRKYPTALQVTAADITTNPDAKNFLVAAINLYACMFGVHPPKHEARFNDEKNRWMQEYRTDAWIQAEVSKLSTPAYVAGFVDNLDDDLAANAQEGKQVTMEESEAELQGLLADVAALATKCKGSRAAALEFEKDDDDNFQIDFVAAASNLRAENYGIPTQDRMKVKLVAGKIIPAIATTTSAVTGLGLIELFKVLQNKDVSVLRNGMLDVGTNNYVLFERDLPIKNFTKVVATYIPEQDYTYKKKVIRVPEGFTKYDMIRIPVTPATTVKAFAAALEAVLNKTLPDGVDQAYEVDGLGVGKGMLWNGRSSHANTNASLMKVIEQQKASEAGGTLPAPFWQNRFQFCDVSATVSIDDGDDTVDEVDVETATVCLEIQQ
The assay can be described thus: Leishmania donovani Ubiquitin Activating Enzyme (LdE1). In kind it is functional. The following applies: 30 µM.

The target of assay [3] is T2, Aspartate--tRNA(Asp/Asn) ligase (Mycobacterium tuberculosis (strain ATCC 25618 / H37Rv)) (UniProt P9WFW3). Further: in the data most compounds retested in dose-response had high values.
T2 sequence (whole entry): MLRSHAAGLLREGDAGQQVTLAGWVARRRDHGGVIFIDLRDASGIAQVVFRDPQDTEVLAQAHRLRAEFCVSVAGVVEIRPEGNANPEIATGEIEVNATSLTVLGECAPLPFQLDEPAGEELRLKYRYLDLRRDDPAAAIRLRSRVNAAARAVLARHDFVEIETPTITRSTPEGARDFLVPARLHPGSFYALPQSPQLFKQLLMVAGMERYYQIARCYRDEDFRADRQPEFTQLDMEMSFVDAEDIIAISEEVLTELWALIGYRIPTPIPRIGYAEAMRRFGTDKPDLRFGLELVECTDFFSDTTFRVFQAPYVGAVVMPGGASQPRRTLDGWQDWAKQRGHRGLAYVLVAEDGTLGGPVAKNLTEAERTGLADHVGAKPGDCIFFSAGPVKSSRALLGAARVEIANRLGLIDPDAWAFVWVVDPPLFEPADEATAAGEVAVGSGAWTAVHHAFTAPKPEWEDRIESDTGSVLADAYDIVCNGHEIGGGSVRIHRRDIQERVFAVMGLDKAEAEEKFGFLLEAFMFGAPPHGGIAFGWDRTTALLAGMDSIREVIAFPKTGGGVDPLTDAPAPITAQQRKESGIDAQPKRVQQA
Kind of assay: Assay for Asp RNA synthetase-1 from Mycobacterium tuberculosis. In kind it is functional. The following applies: 30 µM.

Assay [4] addresses Sialic acid-binding Ig-like lectin 9 (Homo sapiens) (UniProt Q9Y336). Kind of assay: Hs-Siglec9 ALPHAscreen SOP 20170721. The following applies: 10 µM.
A further assay deals with Trypanosoma cruzi. The assay can be described thus: Trypanosoma cruzi phosphomannomutase and mannose-1-phosphate guanylyltransferase assay. In kind it is functional. The following applies: 10 µM.
The target of assay [5] is T3, Arginase-2, mitochondrial (Homo sapiens) (UniProt P78540).
T3 sequence (whole entry): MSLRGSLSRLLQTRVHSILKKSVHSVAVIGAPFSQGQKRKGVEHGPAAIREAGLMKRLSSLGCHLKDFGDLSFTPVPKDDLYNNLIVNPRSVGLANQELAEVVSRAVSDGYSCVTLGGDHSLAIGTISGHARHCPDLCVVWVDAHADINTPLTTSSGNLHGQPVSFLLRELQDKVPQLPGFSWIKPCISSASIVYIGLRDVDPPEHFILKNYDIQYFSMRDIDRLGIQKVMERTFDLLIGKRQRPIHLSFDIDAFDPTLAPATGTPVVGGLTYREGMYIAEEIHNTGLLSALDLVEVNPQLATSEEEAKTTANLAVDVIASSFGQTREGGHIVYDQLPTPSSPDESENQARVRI
Kind of assay: in vitro enzyme assay to detect the production of urea directly proportional to the activity of Arginase II. Further: in the data most compounds retested in dose-response had high values. The note with it: 33.3 µM. In kind it is functional.

The target in assay [6] is T4, Proteasome subunit beta (Trypanosoma cruzi) (UniProt O96673).
T4 sequence (whole entry): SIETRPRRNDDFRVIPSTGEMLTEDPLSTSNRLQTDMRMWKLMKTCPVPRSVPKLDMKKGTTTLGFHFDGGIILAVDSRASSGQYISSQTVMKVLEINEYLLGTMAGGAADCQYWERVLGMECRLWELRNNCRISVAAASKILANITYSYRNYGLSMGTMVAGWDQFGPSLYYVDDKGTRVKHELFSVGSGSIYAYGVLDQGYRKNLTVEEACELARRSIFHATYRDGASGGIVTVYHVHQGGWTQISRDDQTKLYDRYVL
Kind of assay: Trypanosoma cruzi proteasome chymotrypsin-like activity (TcProtChymo) assay. Further: in the data most compounds retested in dose-response had high values. Type of assay: functional. The note with it: 9.37 µM.

The species named for the next assay is Homo sapiens. Kind of assay: To identify inhibition of the IFN signalling (Jak-Stat) pathway via expression of an eGFP reporter gene under the control of an IFN-stimulated response element (ISRE) containing MxA promoter. In kind it is functional. The following applies: 30 µM.
The target of assay [7] is Shiga toxin 2 (Escherichia coli O157:H7) (UniProt P09385+P09386). Kind of assay: E. coli 0.157:H7 Shiga Toxin SOP - stx2 screening assay. Type of assay: functional. The following applies: 30 µM.
Assay [8] concerns the target T5, Tyrosyl-tRNA synthetase, putative (Trypanosoma cruzi (strain CL Brener)) (UniProt Q4DSP6).
T5 sequence (whole entry): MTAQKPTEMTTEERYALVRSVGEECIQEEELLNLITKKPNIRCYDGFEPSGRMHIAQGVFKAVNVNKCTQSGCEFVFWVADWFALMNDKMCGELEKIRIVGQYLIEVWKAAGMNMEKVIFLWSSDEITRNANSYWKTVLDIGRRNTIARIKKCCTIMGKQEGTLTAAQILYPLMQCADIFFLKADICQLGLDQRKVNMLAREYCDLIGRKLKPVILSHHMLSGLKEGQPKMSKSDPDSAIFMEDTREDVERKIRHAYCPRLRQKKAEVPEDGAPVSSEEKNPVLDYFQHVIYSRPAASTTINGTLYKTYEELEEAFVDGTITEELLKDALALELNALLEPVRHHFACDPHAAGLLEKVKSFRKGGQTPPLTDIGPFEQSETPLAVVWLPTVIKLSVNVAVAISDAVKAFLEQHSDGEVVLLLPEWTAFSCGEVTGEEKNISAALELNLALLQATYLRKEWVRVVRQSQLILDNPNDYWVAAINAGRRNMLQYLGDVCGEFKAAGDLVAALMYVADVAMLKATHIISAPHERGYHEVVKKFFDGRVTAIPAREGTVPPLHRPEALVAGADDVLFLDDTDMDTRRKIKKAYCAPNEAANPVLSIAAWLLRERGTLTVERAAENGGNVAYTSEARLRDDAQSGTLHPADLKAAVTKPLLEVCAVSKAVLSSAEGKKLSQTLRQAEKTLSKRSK
The assay can be described thus: Trypanosoma cruzi tyrosyl tRNA synthetase (TcYRS) _High Tyrosine SOP. Further: in the data most compounds retested in dose-response had high values. The note with it: 30 µM. In kind it is functional.

The target in assay [9] is T5, Tyrosyl-tRNA synthetase, putative (Trypanosoma cruzi (strain CL Brener)). Kind of assay: Trypanosoma cruzi tyrosyl tRNA synthetase (TcYRS) SOP. In kind it is functional. The note with it: 30 µM.
For assay [10], the target named is Chromo domain-containing protein 1 (Saccharomyces cerevisiae (strain ATCC 204508 / S288c) (Baker's yeast)) (UniProt P32657). The assay can be described thus: ScCHD-1 Enzyme Inhibition Assay. Further: in the data most compounds retested in dose-response had high values. Type of assay: functional. The note with it: 30 µM.

Molecules are shown by their SMILES. For part of these data: Measured potencies and affinities stand elsewhere.

Chain of Sialic acid-binding Ig-like lectin 9 (Homo sapiens) (Q9Y336 whole entry): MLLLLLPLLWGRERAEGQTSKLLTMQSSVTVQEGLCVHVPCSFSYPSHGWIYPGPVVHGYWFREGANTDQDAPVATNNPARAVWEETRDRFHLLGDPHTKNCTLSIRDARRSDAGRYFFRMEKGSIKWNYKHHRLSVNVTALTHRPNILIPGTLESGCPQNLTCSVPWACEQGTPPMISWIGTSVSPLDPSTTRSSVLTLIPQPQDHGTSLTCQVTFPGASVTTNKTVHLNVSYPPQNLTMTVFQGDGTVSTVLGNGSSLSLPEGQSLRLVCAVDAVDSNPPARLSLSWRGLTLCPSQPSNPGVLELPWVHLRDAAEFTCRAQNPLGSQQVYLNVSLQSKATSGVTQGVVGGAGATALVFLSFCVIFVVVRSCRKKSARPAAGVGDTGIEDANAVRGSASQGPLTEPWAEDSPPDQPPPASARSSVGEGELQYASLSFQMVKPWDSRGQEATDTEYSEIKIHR
Chain of Chromo domain-containing protein 1 (Saccharomyces cerevisiae (strain ATCC 204508 / S288c) (Baker's yeast)) (P32657 whole entry, the tested form may be a part): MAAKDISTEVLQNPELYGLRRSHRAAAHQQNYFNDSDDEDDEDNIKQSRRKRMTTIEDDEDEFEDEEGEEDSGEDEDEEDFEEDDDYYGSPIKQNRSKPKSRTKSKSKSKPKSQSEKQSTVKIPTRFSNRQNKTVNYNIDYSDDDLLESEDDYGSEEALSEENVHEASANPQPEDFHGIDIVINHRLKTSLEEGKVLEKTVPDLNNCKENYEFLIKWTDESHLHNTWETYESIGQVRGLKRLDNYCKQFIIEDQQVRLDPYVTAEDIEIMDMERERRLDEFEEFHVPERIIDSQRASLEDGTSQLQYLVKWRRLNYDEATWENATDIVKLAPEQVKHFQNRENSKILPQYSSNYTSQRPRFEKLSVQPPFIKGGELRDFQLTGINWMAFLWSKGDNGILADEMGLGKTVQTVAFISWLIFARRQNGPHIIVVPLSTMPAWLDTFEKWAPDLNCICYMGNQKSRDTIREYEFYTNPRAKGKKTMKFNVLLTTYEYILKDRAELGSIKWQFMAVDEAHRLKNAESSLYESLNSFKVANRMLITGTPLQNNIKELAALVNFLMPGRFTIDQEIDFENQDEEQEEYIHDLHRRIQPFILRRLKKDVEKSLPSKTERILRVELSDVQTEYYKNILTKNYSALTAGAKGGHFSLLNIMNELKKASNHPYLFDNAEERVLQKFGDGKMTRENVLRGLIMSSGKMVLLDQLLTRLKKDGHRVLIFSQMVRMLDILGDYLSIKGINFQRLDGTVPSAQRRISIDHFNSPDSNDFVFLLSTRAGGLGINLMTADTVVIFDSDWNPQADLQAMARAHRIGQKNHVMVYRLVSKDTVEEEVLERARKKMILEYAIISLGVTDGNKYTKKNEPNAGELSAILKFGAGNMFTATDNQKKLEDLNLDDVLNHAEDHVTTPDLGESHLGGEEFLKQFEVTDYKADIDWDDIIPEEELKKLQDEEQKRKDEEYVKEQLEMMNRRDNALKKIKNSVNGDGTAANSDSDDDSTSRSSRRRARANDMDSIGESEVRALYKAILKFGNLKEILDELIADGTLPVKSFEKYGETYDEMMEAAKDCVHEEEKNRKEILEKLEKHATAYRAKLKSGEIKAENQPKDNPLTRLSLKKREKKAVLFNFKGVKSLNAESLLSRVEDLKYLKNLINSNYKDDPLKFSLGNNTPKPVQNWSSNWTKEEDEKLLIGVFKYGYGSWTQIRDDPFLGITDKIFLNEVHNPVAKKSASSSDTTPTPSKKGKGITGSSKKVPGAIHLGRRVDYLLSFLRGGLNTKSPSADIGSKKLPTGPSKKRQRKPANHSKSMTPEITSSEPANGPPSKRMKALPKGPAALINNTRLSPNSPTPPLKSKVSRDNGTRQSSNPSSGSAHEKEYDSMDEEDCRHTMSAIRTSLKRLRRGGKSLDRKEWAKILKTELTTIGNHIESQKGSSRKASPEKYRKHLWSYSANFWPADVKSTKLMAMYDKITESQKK
Chain of Protein translocase subunit SecA (Escherichia coli (strain K12)) (P10408 whole entry): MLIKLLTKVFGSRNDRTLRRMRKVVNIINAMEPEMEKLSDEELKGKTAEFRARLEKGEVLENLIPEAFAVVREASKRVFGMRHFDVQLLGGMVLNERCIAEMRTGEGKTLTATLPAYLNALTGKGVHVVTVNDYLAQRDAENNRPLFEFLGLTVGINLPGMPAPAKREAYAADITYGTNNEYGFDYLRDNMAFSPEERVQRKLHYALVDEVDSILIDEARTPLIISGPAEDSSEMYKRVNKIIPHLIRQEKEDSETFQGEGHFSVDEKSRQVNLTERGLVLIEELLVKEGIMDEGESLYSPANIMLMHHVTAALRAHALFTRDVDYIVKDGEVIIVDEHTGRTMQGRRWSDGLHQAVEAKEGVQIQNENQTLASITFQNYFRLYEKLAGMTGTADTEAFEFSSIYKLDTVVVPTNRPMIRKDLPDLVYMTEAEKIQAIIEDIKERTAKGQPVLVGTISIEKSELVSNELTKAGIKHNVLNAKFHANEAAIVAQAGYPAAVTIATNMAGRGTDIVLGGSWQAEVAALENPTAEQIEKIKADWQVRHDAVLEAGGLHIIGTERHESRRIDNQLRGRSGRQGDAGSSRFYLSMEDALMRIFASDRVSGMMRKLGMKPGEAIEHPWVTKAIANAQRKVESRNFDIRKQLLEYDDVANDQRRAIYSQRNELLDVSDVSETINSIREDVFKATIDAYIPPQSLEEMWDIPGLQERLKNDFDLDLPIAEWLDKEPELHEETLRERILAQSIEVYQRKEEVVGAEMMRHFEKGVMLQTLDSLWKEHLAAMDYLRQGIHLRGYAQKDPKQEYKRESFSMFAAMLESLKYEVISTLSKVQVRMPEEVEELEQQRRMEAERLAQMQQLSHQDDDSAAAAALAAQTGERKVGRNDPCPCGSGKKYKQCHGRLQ

In the case of `CCC(O)CN1CCN(C(=O)Cc2cc(Cl)ccc2OC)CC1` (stereo not given), the Percent Effect is 1.11% in assay [1]; 13% in assay [2]; -1.9% in assay [3]; 12.1% in assay [4]; -1.31% in the assay on Trypanosoma cruzi; -3.89% in [5]. The Percent Effect is 4.04% in [6]; 13.4% in the assay filed under Homo sapiens; -9.78% in [7]; 4.9% in [8]; 21.2% in [9]; -7% in assay [10].

In the case of `C[C@@H]1CN(Cc2ccsc2)C[C@]12CCN(Cc1cccnc1)C2=O`, the Percent Effect in assay [1] is -4.41%; in assay [2], 1.3%; in assay [3], -1.62%; in [4], 1.42%; with Trypanosoma cruzi it was -1.69%; in assay [5], 1.37%. In addition, the Percent Effect in assay [6] was -4.03%; in the assay filed under Homo sapiens, 25.2%; in assay [7] it was -6.36%; in assay [8], 0%; in assay [9] it was -10%; in assay [10] it was -0.115%.

Take `NC(=O)CN1CCCN(C(=O)Cc2ccc3ccccc3c2)CC1`: the Percent Effect in assay [1] was -7.48%; in [2], 0%; in assay [3], 2.66%; in [4], 1.74%; with Trypanosoma cruzi, -13.2%; in [5], -6.21%. In addition, the Percent Effect in assay [6] was 0.594%; in the assay listed under Homo sapiens, 24.3%; in [7] it was -25.4%; in assay [8], -0.526%; in [9] it was -5.13%; in assay [10], -8.56%.

Consider `Cc1noc(C)c1CN1CCCC2(CCN(C(=O)NC3CC3)C2)C1` (stereo not given), for which the Percent Effect in [1] was -2.63%; in [2] it was 22.1%; in [3] it was 0.865%; in assay [4] it was -1.1%; with Trypanosoma cruzi it was -3.94%; in assay [5] it was 5.94%. Also, the Percent Effect in assay [6] is 17.2%; in the assay filed under Homo sapiens, 16.8%; in [7], -1.92%; in [8] it was 13.5%; in assay [9], 15%; in [10], -10.3%.

With `CCc1nc(CN2CCN(C(=O)Cc3c(C)noc3C)CC2)cs1`, the Percent Effect in assay [1] is -0.475%; in [2] it was 12.8%; in assay [3], -3.43%; in [4], -11.1%; in the assay with Trypanosoma cruzi, 2.72%; in [5], 2.87%. Further, the Percent Effect in [6] is 6.06%; in the assay filed under Homo sapiens, 10.4%; in assay [7], -8.34%; in [8], 6.22%; in assay [9], 13.2%; in assay [10] it was -5.04%.
